An excerpt weighted towards active compounds, which were near 2.4% of everything screened.
POLI inh – qHTS for Inhibitors of Polymerase Iota | DNA polymerase iota (Homo sapiens), Q9UNA4 | Pol iota fluorescent replication assay, 10 min | Potency, µM (series often up to 115 µM), without a hit: at the highest dose activity, negative = inhibition, most hits filed as inhibitors | 390,000 compounds, 1% hits | AID 588590, 2011
Target sequence (Q9UNA4 whole entry, looked up): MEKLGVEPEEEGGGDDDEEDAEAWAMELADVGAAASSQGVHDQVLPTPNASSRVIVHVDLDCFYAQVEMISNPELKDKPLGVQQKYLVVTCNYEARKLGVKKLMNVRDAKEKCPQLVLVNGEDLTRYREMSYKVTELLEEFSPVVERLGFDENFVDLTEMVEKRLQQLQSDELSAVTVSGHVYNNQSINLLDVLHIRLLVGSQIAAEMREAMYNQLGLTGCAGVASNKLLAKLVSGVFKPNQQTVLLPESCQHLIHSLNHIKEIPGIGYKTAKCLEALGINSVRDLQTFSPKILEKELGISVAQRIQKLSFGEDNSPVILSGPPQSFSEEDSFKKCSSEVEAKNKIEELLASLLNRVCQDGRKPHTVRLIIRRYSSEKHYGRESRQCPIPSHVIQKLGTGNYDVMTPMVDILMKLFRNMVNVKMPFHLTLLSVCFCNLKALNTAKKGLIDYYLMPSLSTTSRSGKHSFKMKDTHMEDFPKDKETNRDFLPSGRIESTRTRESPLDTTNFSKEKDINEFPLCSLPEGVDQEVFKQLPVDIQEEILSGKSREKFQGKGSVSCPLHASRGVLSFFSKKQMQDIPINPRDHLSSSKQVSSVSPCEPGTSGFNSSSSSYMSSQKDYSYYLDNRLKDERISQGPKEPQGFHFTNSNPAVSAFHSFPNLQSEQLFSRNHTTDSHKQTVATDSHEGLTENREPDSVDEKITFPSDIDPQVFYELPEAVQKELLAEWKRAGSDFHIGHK
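Fluorescent replication assay read twice, at 0 min and 10 min after adding 50 nM (final) substrate. Enzyme (10 nM) and compounds were first incubated 15 min at room temperature; enzyme-free buffer wells were negative controls.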
Pol beta inh – qHTS Assay for Inhibitors of DNA Polymerase Beta | P06746 | Pol beta primer extension/strand displacement, fluorescence kinetic | Potency, µM (highest dose often 114 µM), for inactives: at the highest dose activity change, negative = inhibition, actives largely listed as inhibitors | 340,000 compounds, 1.3% hits | AID 485314, 2010; note: % is set by controls: 0 for no effect and ±100 for the full control effect
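Curves were derived by four-parameter Hill fits of normalized qHTS data. The kinetic fluorescent primer-extension read was taken at 0 and 10 min after 50 nM substrate, following a 15 min room-temperature preincubation of 10 nM enzyme with compounds.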
L3MBTL1 block – qHTS Assay for the Inhibitors of L3MBTL1; Lethal(3)malignant brain tumor-like protein 1 (Homo sapiens), Q9Y468; AlphaScreen L3MBTL1–H3K9me1 peptide binding; Potency, µM (titrated, usually from 57.1 µM), for inactives: top-dose activity, negative = inhibition, hits mostly inhibitors; 230,000 compounds, 0.66% hits; AID 485360, 2010; note: % is set by controls: 0 for no effect and ±100 for the full control effect; nearly all actives have a fitted effect of over 60% in size
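First, the protein-peptide complex forms for 30 min at room temperature (L3MBTL1 50 nM, biotinylated H3K9me1 peptide 75 nM). Next, compounds are pin-transferred and incubated 30 min. Finally, AlphaScreen beads are added and read after 30 min.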
POLH inh – qHTS for Inhibitors of Polymerase Eta | AID 588591, 2011 | Potency, µM (titrated, usually from 114 µM), inactives show top-dose activity change, negative = inhibition, most hits filed as inhibitors | DNA polymerase eta (Homo sapiens), Q9Y253 | recombinant Pol eta, fluorescent DNA replication assay | 390,000 compounds, 1.2% hits; note: % is set by controls: 0 for no effect and ±100 for the full control effect
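Fluorescent replication assay: 50 nM final substrate added after a 15 min room-temperature compound preincubation with 10 nM enzyme. Signal taken at 0 min and again at 10 min.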
POLK inh – qHTS for Inhibitors of Polymerase Kappa. DNA polymerase kappa (Homo sapiens), Q9UBT6. purified Pol kappa, fluorescent DNA synthesis assay, 10 min. Potency, µM (highest dose often 107 µM), inactives show at the highest dose activity, negative = inhibition, hits mostly inhibitors. 400,000 compounds, 0.53% hits. AID 588579, 2011; note: % is set by controls: 0 for no effect and ±100 for the full control effect
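Inhibition of 10 nM Pol kappa is measured by a fluorescent read-out at 0 and 10 min following addition of 50 nM substrate (final), with a 15-min room-temperature compound preincubation.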
* hit, by the source's call; [ ] = remark or other dose. Calls come from the whole dose curve; as a rule, active = well fitted curve in the direction sought with a large enough effect; inconclusive = small, poorly fitted or top-dose-only effect, or another doubt; inactive = no such curve, though single readings can be large; an effect the other way counts as inactive or inconclusive. Potency is the fitted concentration of half-maximal effect.

Oc1cc2c(c(Cl)c1O)CCNCC2c1ccccc1 (configuration not stated) was read as POLI inh 31.6µM*, Pol beta inh inconclusive, POLH inh inconclusive and POLK inh 11.0%[60.1 µM].
Cc1cccc(CC2S/C(=N/N=C/c3ccco3)N(c3ccccc3)C2=O)c1 (configuration not stated) was read as POLI inh -4.0%, Pol beta inh 35.5µM*, L3MBTL1 block -8.8%, POLH inh -8.8% and POLK inh -9.7%.
`O=[N+]([O-])c1ccc(O)c(Nc2ncnc3ccccc23)c1` gave POLI inh -19.5%, Pol beta inh 28.2µM*, L3MBTL1 block 3.6%, POLH inh inconclusive and POLK inh -10.5%.
For Cc1ccc2c(c1)NC(=O)c1cc([N+](=O)[O-])ccc1O2 the results were POLI inh 24.2%, Pol beta inh 0.0%, POLH inh -11.1% and POLK inh -10.1%.
`O=C1CC(c2ccccc2)Oc2cc(O)cc(O)c21` (configuration not stated) gave POLI inh 8.9%, Pol beta inh 16.6%, POLH inh -9.6% and POLK inh 1.6%.
`O=C(c1ccco1)N1CCN(C(=O)c2ccc(-c3ccc([N+](=O)[O-])cc3)o2)CC1` gave POLI inh 17.8µM*, L3MBTL1 block inconclusive, POLH inh 22.4µM* and POLK inh 28.2µM*.
For O=C(CS(=O)(=O)c1cccc2nsnc12)Nc1cc(F)ccc1F the results were POLI inh 0.3%, Pol beta inh 3.7%, POLH inh -9.4% and POLK inh -2.2%[60.1 µM].
Screening CCOc1ccccc1N(C)C(=O)Cn1nc(Cc2ccncc2)c2ccccc2c1=O returned POLI inh inconclusive, Pol beta inh 19.5%, POLH inh -8.9% and POLK inh -42.2%.
Screening CCCCCCCCCCCCN1[C@@H](CC(=O)O)c2cc(C(F)(F)F)ccc2S1(=O)=O returned POLI inh inconclusive, POLH inh 44.7µM* and POLK inh inconclusive.
For Cn1c(-c2ccc3nc(N)sc3c2)nc2cc(N)ccc21 the results were POLI inh 31.6µM*, Pol beta inh 20µM*, POLH inh inconclusive and POLK inh 70.8µM*.
For COc1cccc(OCc2cc(C(=O)N3CCN(c4ccccc4OC)CC3)no2)c1 the results were POLI inh 9.3%, Pol beta inh -20.0%, POLH inh -11.9% and POLK inh 1.0%.
`CC(=O)N1CCc2c(sc(NC(=O)c3ccc([N+](=O)[O-])o3)c2C(N)=O)C1` gave POLH inh 50.1µM*.
For Cc1oc(-c2ccccc2Cl)nc1CSCC(=O)N1CCCC1 the results were POLI inh 26.4%, Pol beta inh 79.4µM*, L3MBTL1 block -1.5%, POLH inh 10.9% and POLK inh -12.5%.
`O=C(O)c1ccccc1N/N=C/C1=C(N2CCOCC2)C(=C\c2ccccc2)/CC1` gave POLI inh 14.1µM*, Pol beta inh inconclusive, L3MBTL1 block -13.3%, POLH inh 44.7µM* and POLK inh inconclusive.
Screening CC(=O)Nc1ccc(NC(=O)CSc2ccccn2)cc1 returned POLI inh 18.8%, Pol beta inh 4.7%, L3MBTL1 block 21.2%, POLH inh -2.2% and POLK inh -22.8%.
Screening COc1cc(/C=C/c2nc3ccccc3s2)cc(OC)c1O returned POLI inh 152.3%, Pol beta inh 22.4µM*, L3MBTL1 block 12.7%, POLH inh inconclusive and POLK inh -17.2%.
For CN1OC[C@@H]2CN(S(=O)(=O)c3cccc(C(F)(F)F)c3)[C@H](c3ccc(-c4cccnc4)cc3)C[C@@H]21 the results were POLH inh -1.3%.
Screening Cc1cccc(NC(=O)Cn2c(=O)n(CCCCCC(=O)NCc3ccc4c(c3)OCO4)c(=O)c3sccc32)c1 returned POLI inh -5.2%, Pol beta inh -6.4%, POLH inh 14.9% and POLK inh -8.1%.
`Oc1cc(Nc2cccnc2)cc2cccnc12` gave POLI inh 25.6%, L3MBTL1 block 31.6µM*, POLH inh -17.6% and POLK inh -10.5%.
Screening COc1ccc(NC(=O)c2oc3c(c2C)-c2nn(Cc4ccccc4Cl)cc2CC3)cc1OC returned POLI inh 6.5%, Pol beta inh -0.6%, POLH inh -10.6% and POLK inh -1.0%.
